Compounds without any hit were thinned out: in the full panel of roughly 83,000, 20% have a hit.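 Note: values are percent growth. 100 is the growth of untreated cells, values between 100 and 0 indicate rising inhibition; between -100 and 0 indicates cell death.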 Activity calls are given as the source filed them. Rule for the calls: active = growth percent below 10; inactive = the rest.
Key:
Experiment in all cases: NCI-60 one-dose screen, 48 h (100 = growth as untreated, 0 = no growth, -100 = all killed)
Conditions in all cases: 10 µM
DU-145 prostate = tested on: DU-145 prostate
MALME-3M melanoma = tested on: MALME-3M melanoma
MDA-MB-231 breast = tested on: MDA-MB-231 breast
RXF 393 renal = tested on: RXF 393 renal
SF-268 CNS = tested on: SF-268 CNS
SF-295 CNS = tested on: SF-295 CNS
SF-539 CNS = tested on: SF-539 CNS
UACC-257 melanoma = tested on: UACC-257 melanoma
M14 melanoma = tested on: M14 melanoma
HT29 colon = tested on: HT29 colon
SNB-75 CNS = tested on: SNB-75 CNS
SNB-19 CNS = tested on: SNB-19 CNS
U251 CNS = tested on: U251 CNS
PC-3 prostate = tested on: PC-3 prostate
SK-MEL-5 melanoma = tested on: SK-MEL-5 melanoma
UACC-62 melanoma = tested on: UACC-62 melanoma
LOX IMVI melanoma = tested on: LOX IMVI melanoma
SK-MEL-28 melanoma = tested on: SK-MEL-28 melanoma
K-562 leukemia = tested on: K-562 leukemia
HCT-15 colon = tested on: HCT-15 colon

Measured: growth

C#C[C@]1(O)CCC2C3CCc4cc(OC5CCCC5)ccc4C3CC[C@@]21C (some centres undefined)
active: HT29 colon 0.124%
inactive: DU-145 prostate 89% | MALME-3M melanoma 121% | MDA-MB-231 breast 50.6% | RXF 393 renal 97.7% | SF-268 CNS 71.3% | SF-295 CNS 77.2% | SF-539 CNS 101% | UACC-257 melanoma 92.6% | M14 melanoma 80.2% | SNB-75 CNS 96% | SNB-19 CNS 104% | U251 CNS 69.9% | PC-3 prostate 57.9% | SK-MEL-5 melanoma 100% | UACC-62 melanoma 81.1% | LOX IMVI melanoma 42% | SK-MEL-28 melanoma 103%

c1ccc(/C(=N\Nc2ccc3ccccc3n2)c2ccccn2)cc1
active: K-562 leukemia 8.58% | SF-295 CNS -15.8% | SF-539 CNS -12.4% | M14 melanoma -41.8% | SNB-75 CNS -9.74% | U251 CNS 7.94% | SK-MEL-5 melanoma -51.3% | UACC-62 melanoma -49.5% | LOX IMVI melanoma -13.5%
inactive: MDA-MB-231 breast 29.8% | SF-268 CNS 19.6% | UACC-257 melanoma 16% | HCT-15 colon 25.7% | HT29 colon 26.2% | SNB-19 CNS 26.1% | PC-3 prostate 19.4% | SK-MEL-28 melanoma 20.5%

CCCCCOC(=O)Nc1nc(=O)n(C2O[C@H](C)[C@@H](O)[C@H]2O)cc1F (some centres undefined)
inactive: DU-145 prostate 115% | MALME-3M melanoma 103% | MDA-MB-231 breast 90.9% | RXF 393 renal 98.1% | SF-268 CNS 95.4% | SF-295 CNS 98.1% | SF-539 CNS 101% | UACC-257 melanoma 96.2% | HCT-15 colon 101% | HT29 colon 99.9% | SNB-75 CNS 77.1% | SNB-19 CNS 101% | U251 CNS 94.8% | PC-3 prostate 90.9% | SK-MEL-5 melanoma 99.8% | UACC-62 melanoma 95% | LOX IMVI melanoma 100% | SK-MEL-28 melanoma 115%

COc1ccc(C(=O)CC(CC(=O)c2ccc(OC)cc2)c2c(C)nn(-c3ccccc3)c2Cl)cc1
inactive: DU-145 prostate 110% | MALME-3M melanoma 92.4% | MDA-MB-231 breast 90.9% | RXF 393 renal 98.4% | SF-268 CNS 101% | SF-295 CNS 92.2% | UACC-257 melanoma 118% | M14 melanoma 90.5% | HCT-15 colon 100% | HT29 colon 87% | SNB-75 CNS 91.3% | SNB-19 CNS 93.3% | U251 CNS 102% | PC-3 prostate 85.6% | SK-MEL-5 melanoma 90.2% | UACC-62 melanoma 88.3% | LOX IMVI melanoma 83.3% | SK-MEL-28 melanoma 105%

Clc1ccc2c(c1)C(N1CCNCC1)=Nc1ccccc1O2
inactive: DU-145 prostate 68.4% | MDA-MB-231 breast 19.4% | RXF 393 renal 27.2% | SF-268 CNS 52.9% | SF-295 CNS 58% | SF-539 CNS 73.4% | HCT-15 colon 47.5% | HT29 colon 11.6% | SNB-75 CNS 16.4% | SNB-19 CNS 67.6% | U251 CNS 41.7% | PC-3 prostate 40% | SK-MEL-5 melanoma 10.4% | UACC-62 melanoma 30.4% | LOX IMVI melanoma 39%
active: MALME-3M melanoma 2.69% | UACC-257 melanoma -18.3% | SK-MEL-28 melanoma -10.9%

CC(=O)OC1CC2C(C)(C)CCC[C@]2(C)C2=C1C(O)=C(C(C)C)C(=O)C2=O (some centres undefined)
inactive: SF-268 CNS 15.7% | HT29 colon 17.2% | SNB-19 CNS 21.6% | U251 CNS 19.5%
active: DU-145 prostate -62.7% | MDA-MB-231 breast -17.8% | RXF 393 renal -59.8% | SF-295 CNS -53.1% | SF-539 CNS -7.95% | UACC-257 melanoma -12% | M14 melanoma -43% | HCT-15 colon -23.1% | SNB-75 CNS -13.3% | SK-MEL-5 melanoma -99.7% | UACC-62 melanoma -60.1% | LOX IMVI melanoma -43% | SK-MEL-28 melanoma -42.8%

COc1ccc(-c2nn(-c3cccc(Cl)c3)cc2-c2c(C#N)c(N)n(N)c(=O)c2C#N)cc1
inactive: DU-145 prostate 90.5% | MDA-MB-231 breast 75.3% | RXF 393 renal 65.3% | SF-268 CNS 60.2% | SF-539 CNS 72.8% | UACC-257 melanoma 90.3% | M14 melanoma 73.5% | HCT-15 colon 94.9% | HT29 colon 66.3% | SNB-75 CNS 48.6% | SNB-19 CNS 64% | PC-3 prostate 54% | SK-MEL-5 melanoma 81.9% | UACC-62 melanoma 75.8% | LOX IMVI melanoma 29.5%

COc1ccc(Cl)cc1Nc1nc(C(F)(F)F)ccc1C(=O)N/N=C/c1ccc(Cl)cc1
inactive: K-562 leukemia 28.6% | MDA-MB-231 breast 30.5% | SF-268 CNS 37.2% | SF-295 CNS 18.5% | SF-539 CNS 34% | UACC-257 melanoma 43.3% | HCT-15 colon 25.4% | HT29 colon 25.2% | SNB-75 CNS 33.8% | SNB-19 CNS 60.2% | U251 CNS 29.9% | PC-3 prostate 34.6% | SK-MEL-5 melanoma 24.3% | UACC-62 melanoma 24.1% | LOX IMVI melanoma 26.7% | SK-MEL-28 melanoma 51.2%

CC(C)=CCC/C(C)=C/CC/C(C)=C/CC/C=C(\C)CC/C=C(\C)CCC(=O)Nc1ccn(C2OC(CO)C(O)C2(F)F)c(=O)n1 (centres undefined)
active: SF-295 CNS -41.3% | SF-539 CNS -22.3% | M14 melanoma 2.42% | SNB-75 CNS 4.15% | SK-MEL-5 melanoma -63.4% | LOX IMVI melanoma 5.76%
inactive: K-562 leukemia 26.7% | MDA-MB-231 breast 65.2% | SF-268 CNS 19.9% | UACC-257 melanoma 18.5% | HCT-15 colon 50.9% | HT29 colon 36.2% | SNB-19 CNS 23.4% | U251 CNS 20.5% | PC-3 prostate 37.2% | UACC-62 melanoma 22% | SK-MEL-28 melanoma 60%

From PubChem BioAssay (NCI)
